{"source": "PubChem BioAssay (Tox21)", "note": "Results filed as inconclusive are left out. Entries that show only a call come without a potency. Active and inactive are the calls of the source. Calls follow the shape of the dose curve; as a rule, active = well fitted cell-killing curve with a large enough effect in the repeat runs; inconclusive = weak or mixed curves, or effect the other way; inactive = flat fitted curve, though single readings scatter."}
{"test": "qHTS assay to identify small molecule antagonists of the estrogen receptor alpha (ER-alpha) signaling pathway using the BG1 cell line in the presence of 0.1 nM 17-beta-estradiol - cell viability counter screen (AID 1259241); also: nearly all actives have a fitted effect of over 40% in size", "details": "VM7Luc4E2 (BG1) viability, CellTiter-Fluor protease, 22 h, 0.1 nM estradiol agonist added; series mostly up to 92.4 µM", "excerpt": "National Center for Advancing Translational Sciences [NCATS]\nNIH Chemical Genomics Center [NCGC]\nU.S. Environmental Protection Agency [EPA]\nNational Institutes of Environmental Health Sciences [NIEHS]\nNational Toxicology Program [NTP]\nU.S. Food and Drug Administration [FDA]\nEstrogen receptor (ER), a member of the nuclear hormone receptor plays an important role in development, metabolic homeostasis and reproduction. Two subtypes of ER, ER-alpha and ER-beta, have similar expression patterns with some uniqueness in both types. Endocrine disrupting chemicals (EDCs) and their interactions with steroid hormone receptors like ER causes disruption of normal endocrine function. Therefore, it is important to understand the effect of environmental chemicals in ER signaling pathway. For identifying ER antagonists, VM7Luc4E2 cell line was used to screen against Tox21 compound libraries.\nVM7Luc4E2 cell line (provided by Denison MS, University of California) endogenously express full-length ER-alpha and is stably transfected with a plasmid containing four estrogen responsive elements (ERE) upstream of a luciferase reporter gene. The current screening for identification of ER-alpha inhibitors against Tox21 compound libraries used lower concentration (0.1 nM) of 17beta-Estradiol as a stimulator. The cytotoxicity of the Tox21 compound libraries against VM7Luc4E2 cell line was tested by measuring live-cell protease activity using CellTiter-Fluor assay in the same wells.\nTox21 Assay Protocol Summary:\nVM7Luc4E2 cells were cultured in phenol red free assay medium containing 10% charcoal stripped FBS for 5 days prior to the assay. The cells were dispensed at 4,000 cells/well in 4 uL of assay medium into white wall/solid-bottom 1536-well plates (Corning Life Sciences, Corning, NY) using a Multidrop Combi (ThermoFisher Scientific, Waltham, MA) dispenser. After the assay plates were incubated at 37C and 5% CO2 for 24 hr, 23 nL of compounds dissolved in DMSO, positive controls or DMSO only was transferred to the assay plates by a Pintool station (Kalypsys, San Diego, CA). The transfer of compounds was followed by the addition of 1 uL of 0.1 nM (final concentration) agonist (17beta-Estradiol)/assay medium using a Flying Reagent Dispenser (FRD, Aurora Discovery, San Diego, CA). The plates were incubated at 37C and 5% CO2 for 22 hr. For cytotoxicity assay, 1 uL of CellTiter-Fluor reagent (Promega Corporation, Madison, WI) was added to each well using the FRD and after 30 min incubation at 37C and 5% CO2, The fluorescence intensity was measured using ViewLux plate reader (PerkinElmer, Shelton, CT)."}
{"smiles": "O=C1c2ccccc2C(=O)c2cc(S(=O)(=O)O)ccc21", "Potency": "inactive"}
{"smiles": "CCOC(=O)CC(=O)c1ccccc1", "Potency": "inactive"}
{"smiles": "N[C@@H](CCC(=O)Nc1ccc([N+](=O)[O-])cc1)C(=O)O", "Potency": "inactive"}
{"smiles": "C[C@H](N)[C@H](O)c1cccc(O)c1", "Potency": "inactive"}
{"smiles": "CC(C)C(=O)OCCc1ccccc1", "Potency": "inactive"}
{"smiles": "COc1ccc2c(c1)C(=O)N(CCc1ccc(S(=O)(=O)NC(=O)NC3CCCCC3)cc1)C(=O)C2(C)C", "Potency": "inactive"}
{"smiles": "Cc1c(I)c(=O)n(-c2ccccc2)n1C", "Potency": "inactive"}
{"smiles": "Oc1cn2c(n1)Nc1ccc(Cl)c(Cl)c1C2", "activity change, negative = cytotoxicity": "0.999% [at 19 µM] (inactive)"}
{"smiles": "CC(=O)OC(C)OC(=O)C(C)c1ccc(-c2ccccc2)c(F)c1", "note": "(stereo not given)", "Potency": "inactive"}
{"smiles": "Cc1ccsc1/C=C/C1=NCCCN1C", "Potency": "inactive"}
{"smiles": "CC(C)C(=O)OCc1cccc(OC(=O)[C@@H]2N3C(=O)[C@@H](NC(=O)Cc4ccccc4)[C@H]3SC2(C)C)c1", "Potency": "inactive"}
{"smiles": "COC(=O)CCCCCCCC(=O)OC", "Potency": "inactive"}
{"smiles": "CCc1ccc(C=O)cc1", "Potency": "inactive"}
{"smiles": "CC(=C(CCOC(=O)C(C)C)SSC(CCOC(=O)C(C)C)=C(C)N(C=O)Cc1cnc(C)nc1N)N(C=O)Cc1cnc(C)nc1N", "Potency": "inactive"}
{"smiles": "CC(C)(C)NC(N)=O", "Potency": "inactive"}
{"smiles": "CCN(CC)CC(=O)Nc1c(C)cccc1C", "Potency": "inactive"}
{"smiles": "CCC(C)NC(N)=O", "note": "(stereo not given)", "Potency": "inactive"}
{"smiles": "COc1cc(NS(=O)(=O)c2ccc(N)cc2)nc(OC)n1", "Potency": "inactive"}
{"smiles": "CCCCCOC(=O)CCC", "Potency": "inactive"}
{"smiles": "O=C(NCC(O)CO)c1c(I)c(C(=O)NCC(O)CO)c(I)c(N(CCO)C(=O)CO)c1I", "note": "(stereo not given)", "Potency": "inactive"}
{"smiles": "C=CC(OCC)OCC", "Potency": "inactive"}
{"smiles": "BrCc1cccc(Oc2ccccc2)c1", "Potency": "inactive"}
{"smiles": "COc1ccc(S(=O)(=O)N2c3ccc(Cl)cc3[C@@](O)(c3ccccc3Cl)[C@H]2C(=O)N2CCC[C@@H]2C(N)=O)cc1OC", "Potency": "inactive"}
{"smiles": "CC(C)OC(=O)CCCCC(=O)OC(C)C", "Potency": "inactive"}
{"smiles": "O=P(O)(O)OP(=O)(O)O", "Potency": "inactive"}
{"smiles": "O=C1c2cccc3c2[C@H](CCC3)CN1[C@@H]1CN2CCC1CC2", "Potency": "inactive"}
{"smiles": "CCCCC(CC)COCCO", "note": "(stereo not given)", "Potency": "inactive"}
{"smiles": "Cc1cc(C(C)(C)C)c(O)c(C)c1CC1=NCCN1", "Potency": "inactive"}
{"smiles": "CC1(CO)CN(c2ccccc2)NC1=O", "note": "(stereo not given)", "Potency": "inactive"}
{"smiles": "c1ccc2c(c1)ccc1c3ccccc3ccc21", "Potency": "inactive"}
{"smiles": "COc1ccc2nc(SCc3ncc(C)c(OC)c3C)[nH]c2c1", "Potency": "inactive"}
{"smiles": "CCO[Si](CCCS)(OCC)OCC", "Potency": "inactive"}
{"smiles": "O=S(O)(O)=S", "activity change, negative = cytotoxicity": "6.4% [at 8.39 µM] (inactive)"}
{"smiles": "C[C@H](CCC(=O)O)[C@H]1CC[C@H]2[C@@H]3C(=O)C[C@@H]4CC(=O)CC[C@]4(C)[C@H]3CC(=O)[C@]12C", "Potency": "inactive"}
{"smiles": "CCCN1C[C@H](CSC)C[C@@H]2c3cccc4[nH]cc(c34)C[C@H]21", "Potency": "inactive"}
{"smiles": "COc1nccnc1NS(=O)(=O)c1ccc(N)cc1", "Potency": "inactive"}
{"smiles": "CCOC(=O)c1ccc(OC(=O)CCCCCN=C(N)N)cc1", "Potency": "inactive"}
{"smiles": "CC(C)C[C@H](NC(=O)CNC(=O)[C@H](Cc1ccc(O)cc1)NC(=O)[C@H](CO)NC(=O)[C@H](Cc1c[nH]c2ccccc12)NC(=O)[C@H](Cc1cnc[nH]1)NC(=O)[C@@H]1CCC(=O)N1)C(=O)N[C@@H](CCCN=C(N)N)C(=O)N1CCC[C@H]1C(=O)NCC(N)=O", "note": "(stereo in doubt)", "Potency": "inactive"}
{"smiles": "CN(C)CCOCCO", "Potency": "inactive"}
{"smiles": "CC(=O)c1sc(C)nc1C", "Potency": "inactive"}
